Records with an inconclusive call do not appear. Active and inactive are the calls of the source. How the source made its calls, unless noted: active means hit-call score of the fitted dose curve at least 0.9, where 1 is the maximum; inactive means score below 0.9.
Tests used:
[1] = ATG_TAL_CIS: Attagene CIS-FACTORIAL HepG2 Assay for human TAL Basal Promoter (AID 2282966); details: HepG2 Attagene cis-factorial TAL promoter reporter; actives raise or lower the signal;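 further: background control endpoint measuring basal TAL promoter reporter mRNA not a specific factor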
Procedure, shortened: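 HepG2 cells transiently transfected with multiplexed cis-promoter reporter units, dosed 24 h. Reporter mRNA quantified by RT-PCR, 6-FAM labelling, HpaI digestion and capillary electrophoresis; TAL basal promoter serves as background control, fitted bidirectionally versus DMSO.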

[2] = ATG_TGFb_CIS: Attagene CIS-FACTORIAL HepG2 Assay for human Transforming Growth Factor (TGF) (AID 2282967); details: HepG2 Attagene CIS TGFb reporter, mRNA transcription; actives raise or lower the signal
Procedure, shortened: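 After a 24-hour incubation with compound, transfected HepG2 cells were lysed for RNA; reporter cDNA was amplified, fluorescently end-labeled and separated by CE. DMSO served as baseline for bidirectional fits.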

[3] = ATG_VDRE_CIS: Attagene CIS-FACTORIAL HepG2 Assay for human Vitamin D Receptor Element (VDRE) (AID 2282968); details: HepG2 VDRE cis-reporter transcription, actives raise or lower the signal
Procedure, shortened: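 RT-PCR/CE readout of reporter mRNA; HepG2, transient transfection, 24 h dosing; DMSO baseline; bidirectional analysis.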

[4] = molecular target: X-box-binding protein 1 (Homo sapiens) (UniProt P17861); assay: ATG_Xbp1_CIS: Attagene CIS-FACTORIAL HepG2 Assay for human X-box Binding Protein 1 (XBP1) (AID 2282972); details: HepG2 XBP1 cis-element reporter, Attagene multiplex; actives raise or lower the signal
Sequence of X-box-binding protein 1 (Homo sapiens) (P17861 whole entry, looked up): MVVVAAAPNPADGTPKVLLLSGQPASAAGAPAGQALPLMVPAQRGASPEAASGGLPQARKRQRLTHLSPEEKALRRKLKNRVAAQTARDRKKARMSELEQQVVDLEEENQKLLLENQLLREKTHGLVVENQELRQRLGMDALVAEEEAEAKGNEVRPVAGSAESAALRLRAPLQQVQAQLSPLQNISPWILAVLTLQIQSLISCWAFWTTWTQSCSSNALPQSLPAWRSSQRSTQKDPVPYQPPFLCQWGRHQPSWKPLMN
Procedure, shortened: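 HepG2, transient MRTU transfection (cis-promoter driven), 24 h compound exposure. Total RNA → oligo(dT) RT → PCR → 6-FAM labeling → HpaI cut → CE. Bidirectional fit vs DMSO.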

[5] = ATG_M_19_TRANS: Attagene TRANS-FACTORIAL HepG2 Assay for M19 Transcription Factor (Internal Marker) (AID 2282974; active means hit-call score of the fitted dose curve at least 0.9, where 1 is the maximum); details: HepG2 Attagene TRANS-FACTORIAL M19 internal marker reporter
Procedure, shortened: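 Transfected HepG2 (GAL4-UAS MRTUs), 24 h compound, TriZol RNA, DNase-treated RT, reporter PCR, FAM label, HpaI digest, CE fluorescence; gain vs DMSO.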

[6] = ATG_GAL4_TRANS: Attagene TRANS-FACTORIAL HepG2 Assay for GAL4 (Internal Marker) (AID 2282976; active means hit-call score of the fitted dose curve at least 0.9, where 1 is the maximum); details: HepG2 Attagene TRANS GAL4 internal marker reporter
Procedure, shortened: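 Background-control readout: GAL4-UAS reporter transcript in transiently transfected HepG2 cells after 24 h compound exposure. Measured by RT-PCR, 6-FAM primer extension, HpaI digest and capillary electrophoresis; gain-of-signal fit versus DMSO.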

[7] = molecular target: Glucocorticoid receptor (Homo sapiens) (UniProt P04150); assay: ATG_GR_TRANS: Attagene TRANS-FACTORIAL HepG2 Assay for human Glucocorticoid Receptor (GR) (AID 2282978; active means hit-call score of the fitted dose curve at least 0.9, where 1 is the maximum;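 further: activators score as hits since higher reporter transcript over DMSO is fitted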); details: HepG2 Attagene TRANS GR reporter, mRNA transcription
Sequence of Glucocorticoid receptor (Homo sapiens) (P04150 whole entry, looked up): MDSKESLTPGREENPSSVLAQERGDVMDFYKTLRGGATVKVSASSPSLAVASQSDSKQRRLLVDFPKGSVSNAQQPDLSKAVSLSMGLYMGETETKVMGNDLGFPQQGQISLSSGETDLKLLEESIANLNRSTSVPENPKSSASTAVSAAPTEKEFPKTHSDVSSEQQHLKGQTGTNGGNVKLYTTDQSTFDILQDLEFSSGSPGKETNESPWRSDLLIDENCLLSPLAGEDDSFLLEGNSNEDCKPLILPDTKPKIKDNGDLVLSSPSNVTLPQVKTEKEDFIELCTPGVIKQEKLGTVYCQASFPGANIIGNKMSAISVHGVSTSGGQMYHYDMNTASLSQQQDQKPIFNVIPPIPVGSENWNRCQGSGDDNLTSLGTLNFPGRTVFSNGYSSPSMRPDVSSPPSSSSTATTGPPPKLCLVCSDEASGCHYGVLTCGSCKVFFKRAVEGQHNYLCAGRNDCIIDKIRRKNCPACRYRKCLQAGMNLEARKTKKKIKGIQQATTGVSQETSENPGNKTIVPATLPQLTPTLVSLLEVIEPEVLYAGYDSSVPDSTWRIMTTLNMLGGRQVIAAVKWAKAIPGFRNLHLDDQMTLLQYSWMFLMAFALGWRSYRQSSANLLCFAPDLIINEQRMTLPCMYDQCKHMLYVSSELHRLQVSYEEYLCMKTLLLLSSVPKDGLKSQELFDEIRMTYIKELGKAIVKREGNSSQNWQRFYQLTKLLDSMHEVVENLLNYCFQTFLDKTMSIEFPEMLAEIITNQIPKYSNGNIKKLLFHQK
Procedure, shortened: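 After 24 h incubation with test chemical, transfected HepG2 cells were lysed for RNA; reporter cDNA was amplified, FAM-labelled, HpaI-digested and sized on a capillary analyser. Signal gain relative to DMSO was scored.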

[8] = molecular target: Hepatocyte nuclear factor 4-alpha (Homo sapiens) (UniProt P41235); assay: ATG_HNF4a_TRANS: Attagene TRANS-FACTORIAL HepG2 Assay for human Hepatocyte Nuclear Factor 4 alpha (HNF4a) (AID 2282982; active means hit-call score of the fitted dose curve at least 0.9, where 1 is the maximum); details: HepG2 HNF4a transactivation reporter, mRNA readout
Sequence of Hepatocyte nuclear factor 4-alpha (Homo sapiens) (P41235 whole entry, looked up, the tested form may be a part): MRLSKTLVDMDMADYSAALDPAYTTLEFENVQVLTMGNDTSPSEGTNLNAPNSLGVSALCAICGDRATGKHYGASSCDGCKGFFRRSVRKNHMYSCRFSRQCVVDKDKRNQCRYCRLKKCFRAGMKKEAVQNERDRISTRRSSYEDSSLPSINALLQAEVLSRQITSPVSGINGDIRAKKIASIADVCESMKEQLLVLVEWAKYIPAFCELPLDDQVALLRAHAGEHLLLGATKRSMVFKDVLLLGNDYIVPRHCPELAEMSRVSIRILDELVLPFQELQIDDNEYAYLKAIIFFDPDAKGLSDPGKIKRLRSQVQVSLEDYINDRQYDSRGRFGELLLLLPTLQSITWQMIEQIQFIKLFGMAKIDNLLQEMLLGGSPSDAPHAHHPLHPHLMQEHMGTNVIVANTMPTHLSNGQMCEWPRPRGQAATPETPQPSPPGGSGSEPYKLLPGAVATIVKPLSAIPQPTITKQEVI
Procedure, shortened: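 Cells used were human HepG2, transiently carrying GAL4-UAS reporter units read out against exogenous NR-GAL4 chimeras. Reporter transcript levels after 24 h dosing were quantified by fluorescent RT-PCR and capillary electrophoresis.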

[9] = ATG_M_06_TRANS: Attagene TRANS-FACTORIAL HepG2 Assay for M06 Transcription Factor (Internal Marker) (AID 2282983; active means hit-call score of the fitted dose curve at least 0.9, where 1 is the maximum); details: HepG2 Attagene TRANS M06 internal marker reporter
Procedure, shortened: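 HepG2 cells transiently transfected with GAL4-UAS multiple reporter units, dosed 24 h. Reporter RNA reverse-transcribed, PCR-amplified, 6-FAM-labeled, HpaI-digested and quantified by capillary electrophoresis; this internal-marker signal fitted upward relative to DMSO.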

[10] = molecular target: Nuclear receptor subfamily 4 group A member 2 (Homo sapiens) (UniProt P43354); assay: ATG_NURR1_TRANS: Attagene TRANS-FACTORIAL HepG2 Assay for human Nuclear Receptor Related Protein 1 (NURR1) (AID 2282985; active means hit-call score of the fitted dose curve at least 0.9, where 1 is the maximum); details: HepG2 Attagene TRANS reporter, mRNA readout
Sequence of Nuclear receptor subfamily 4 group A member 2 (Homo sapiens) (P43354 whole entry, looked up): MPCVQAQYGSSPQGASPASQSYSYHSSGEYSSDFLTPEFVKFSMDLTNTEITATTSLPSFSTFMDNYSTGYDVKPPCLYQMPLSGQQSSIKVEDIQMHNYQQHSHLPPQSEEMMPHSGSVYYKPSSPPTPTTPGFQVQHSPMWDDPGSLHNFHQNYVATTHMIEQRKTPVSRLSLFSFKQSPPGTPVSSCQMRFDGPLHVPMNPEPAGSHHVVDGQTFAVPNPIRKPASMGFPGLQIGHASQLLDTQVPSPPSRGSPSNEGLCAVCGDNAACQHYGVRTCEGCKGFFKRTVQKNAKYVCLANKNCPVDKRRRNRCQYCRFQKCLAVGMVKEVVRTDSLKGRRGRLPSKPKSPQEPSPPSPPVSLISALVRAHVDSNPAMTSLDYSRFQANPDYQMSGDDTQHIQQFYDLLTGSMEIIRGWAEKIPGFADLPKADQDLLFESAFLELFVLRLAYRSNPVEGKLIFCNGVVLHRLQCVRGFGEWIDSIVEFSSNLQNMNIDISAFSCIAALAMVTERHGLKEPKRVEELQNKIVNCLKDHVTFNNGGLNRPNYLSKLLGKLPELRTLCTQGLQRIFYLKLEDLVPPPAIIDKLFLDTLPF
Procedure, shortened: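 After 24 h chemical dosing, total RNA from transiently transfected HepG2 cells was reverse-transcribed and reporter cDNA PCR-amplified, FAM-labelled and analysed by capillary electrophoresis. Activity fitted in positive direction, DMSO as negative control.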

[11] = molecular target: Transcriptional activator Myb (Homo sapiens) (UniProt P10242); assay: ATG_Myb_CIS: Attagene CIS-FACTORIAL HepG2 Assay for human Myeloblastosis (Myb) Proto-Oncogene Transcription Factor (AID 2282986); details: HepG2 Attagene CIS-FACTORIAL Myb reporter transcription; actives raise or lower the signal
Sequence of Transcriptional activator Myb (Homo sapiens) (P10242 whole entry, looked up): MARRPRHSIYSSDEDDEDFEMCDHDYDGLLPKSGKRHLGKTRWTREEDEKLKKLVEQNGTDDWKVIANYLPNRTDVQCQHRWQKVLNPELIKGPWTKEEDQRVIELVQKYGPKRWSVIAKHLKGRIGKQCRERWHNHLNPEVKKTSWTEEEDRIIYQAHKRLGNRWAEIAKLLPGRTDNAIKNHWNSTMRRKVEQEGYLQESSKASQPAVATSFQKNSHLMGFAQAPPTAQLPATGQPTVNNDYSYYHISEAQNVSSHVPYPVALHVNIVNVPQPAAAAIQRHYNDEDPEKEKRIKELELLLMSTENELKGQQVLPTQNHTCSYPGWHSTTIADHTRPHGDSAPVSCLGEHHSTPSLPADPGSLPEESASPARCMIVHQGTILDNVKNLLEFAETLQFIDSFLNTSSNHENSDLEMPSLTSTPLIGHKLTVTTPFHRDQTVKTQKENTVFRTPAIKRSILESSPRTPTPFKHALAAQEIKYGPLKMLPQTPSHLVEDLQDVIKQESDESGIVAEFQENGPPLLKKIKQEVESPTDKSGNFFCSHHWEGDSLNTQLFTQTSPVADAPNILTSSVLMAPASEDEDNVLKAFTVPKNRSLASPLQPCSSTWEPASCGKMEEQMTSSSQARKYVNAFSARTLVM
Procedure, shortened: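 After 24 h of compound dosing, total RNA from transfected HepG2 cells is reverse-transcribed and the reporter sequences amplified, labeled and separated by capillary electrophoresis. Values come from bidirectional fitting against DMSO.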

[12] = molecular target: Nuclear respiratory factor 1 (Homo sapiens) (UniProt Q16656); assay: ATG_NRF1_CIS: Attagene CIS-FACTORIAL HepG2 Assay for human Nuclear Respiratory Factor 1 (NRF1) Orphan Gene (AID 2282987); details: HepG2 NRF1 cis-element reporter, Attagene multiplex; actives raise or lower the signal
Sequence of Nuclear respiratory factor 1 (Homo sapiens) (Q16656 whole entry, looked up): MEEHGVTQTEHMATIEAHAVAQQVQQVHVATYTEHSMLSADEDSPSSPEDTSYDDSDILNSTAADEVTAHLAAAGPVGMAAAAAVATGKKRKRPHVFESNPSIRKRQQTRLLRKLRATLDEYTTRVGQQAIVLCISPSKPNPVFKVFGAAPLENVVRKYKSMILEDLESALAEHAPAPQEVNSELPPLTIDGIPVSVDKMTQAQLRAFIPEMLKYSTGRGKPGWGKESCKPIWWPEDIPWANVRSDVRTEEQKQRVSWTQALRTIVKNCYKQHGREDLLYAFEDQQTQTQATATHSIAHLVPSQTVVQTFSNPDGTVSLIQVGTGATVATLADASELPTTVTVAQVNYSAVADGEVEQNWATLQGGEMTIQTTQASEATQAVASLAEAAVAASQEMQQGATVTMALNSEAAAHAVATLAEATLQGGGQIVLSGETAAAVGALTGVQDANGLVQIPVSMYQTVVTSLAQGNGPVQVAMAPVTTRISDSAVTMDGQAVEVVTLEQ
Procedure, shortened: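 Measured: fluorescent reporter-specific RT-PCR products from transfected HepG2 cells, separated by capillary electrophoresis. Exposure lasted 24 h. Analysis used bidirectional curve fitting with DMSO as negative control.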

[13] = molecular target: Estrogen-related receptor gamma (Homo sapiens) (UniProt P62508); assay: ATG_ERRg_TRANS: Attagene TRANS-FACTORIAL HepG2 Assay for human Estrogen-Related Receptor gamma (ERRg) (AID 2282977; active means hit-call score of the fitted dose curve at least 0.9, where 1 is the maximum;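 further: hits increase reporter signal over DMSO so potencies reflect activators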); details: HepG2 Attagene TRANS reporter, ERRg transactivation
Procedure, shortened: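 Transfect HepG2 with multiple GAL4-UAS reporter transcription units; dose chemicals 24 h; isolate RNA, reverse-transcribe with oligo(dT), PCR-amplify, label with 6-FAM, digest with HpaI; size fragments by capillary electrophoresis. DMSO serves as negative control.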

[14] = molecular target: Oxysterols receptor LXR-alpha (Homo sapiens) (UniProt Q13133); assay: ATG_LXRa_TRANS: Attagene TRANS-FACTORIAL HepG2 Assay for human Liver X Receptor alpha (LXRa) (AID 2282980; active means hit-call score of the fitted dose curve at least 0.9, where 1 is the maximum); details: HepG2 Attagene TRANS reporter, LXRa transactivation
Sequence of Oxysterols receptor LXR-alpha (Homo sapiens) (Q13133 whole entry, looked up, the tested form may be a part): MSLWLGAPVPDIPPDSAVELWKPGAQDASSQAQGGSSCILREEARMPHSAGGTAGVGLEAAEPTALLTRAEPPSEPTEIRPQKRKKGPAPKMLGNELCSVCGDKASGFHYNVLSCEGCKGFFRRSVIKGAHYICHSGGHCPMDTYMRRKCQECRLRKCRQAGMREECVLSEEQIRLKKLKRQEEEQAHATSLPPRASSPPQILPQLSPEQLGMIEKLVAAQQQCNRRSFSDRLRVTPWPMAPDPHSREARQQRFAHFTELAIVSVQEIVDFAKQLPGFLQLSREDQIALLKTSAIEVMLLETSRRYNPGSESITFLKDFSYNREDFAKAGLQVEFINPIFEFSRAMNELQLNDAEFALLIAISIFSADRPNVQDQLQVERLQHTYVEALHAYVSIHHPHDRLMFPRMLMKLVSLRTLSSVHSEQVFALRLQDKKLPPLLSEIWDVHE
Procedure, shortened: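 HepG2 cells transiently transfected with GAL4-UAS reporter units for chimeric NR-Gal4 proteins, exposed to chemicals for 24 h. Reporter mRNA quantified by RT-PCR and capillary electrophoresis; gain of signal fitted relative to DMSO.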

[15] = ATG_M_32_TRANS: Attagene TRANS-FACTORIAL HepG2 Assay for M32 Transcription Factor (Internal Marker) (AID 2282984; active means hit-call score of the fitted dose curve at least 0.9, where 1 is the maximum); details: HepG2 Attagene TRANS M32 internal marker reporter
Procedure, shortened: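 Human hepatoma HepG2, transient MRTU transfection, 24 h treatment. RNA → RT-PCR → fluorescent primer extension → HpaI digest (2 h, 37 C) → CE. Positive-direction fit vs DMSO.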

[16] = molecular target: Bile acid receptor (Homo sapiens) (UniProt Q96RI1); assay: ATG_FXR_TRANS: Attagene TRANS-FACTORIAL HepG2 Assay for Farnesoid X Receptor (FXR) (AID 2282979; active means hit-call score of the fitted dose curve at least 0.9, where 1 is the maximum;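 further: hits raise reporter mRNA above DMSO so AC50 marks FXR activation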); details: HepG2 Attagene TRANS FXR-GAL4 reporter transcription
Sequence of Bile acid receptor (Homo sapiens) (Q96RI1 whole entry, looked up, the tested form may be a part): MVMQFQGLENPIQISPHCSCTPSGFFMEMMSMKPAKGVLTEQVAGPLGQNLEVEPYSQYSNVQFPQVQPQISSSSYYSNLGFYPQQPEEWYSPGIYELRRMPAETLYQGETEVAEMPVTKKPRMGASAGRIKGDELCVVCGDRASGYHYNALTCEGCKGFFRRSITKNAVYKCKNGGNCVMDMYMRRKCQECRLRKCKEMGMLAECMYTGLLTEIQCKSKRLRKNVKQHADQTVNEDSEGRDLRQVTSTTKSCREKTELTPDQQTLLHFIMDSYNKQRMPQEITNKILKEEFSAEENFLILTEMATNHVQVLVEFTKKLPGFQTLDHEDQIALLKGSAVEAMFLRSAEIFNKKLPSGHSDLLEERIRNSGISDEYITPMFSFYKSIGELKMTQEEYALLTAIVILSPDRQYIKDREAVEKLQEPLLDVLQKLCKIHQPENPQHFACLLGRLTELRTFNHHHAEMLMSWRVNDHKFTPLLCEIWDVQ
Procedure, shortened: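 HepG2 cells were transiently transfected with GAL4-UAS reporters driven by chimeric NR-Gal4 proteins and dosed for 24 h. Reporter mRNA was quantified by RT-PCR, fluorescent labelling, HpaI digestion and capillary electrophoresis, with gain of signal scored versus DMSO.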

[17] = molecular target: Oxysterols receptor LXR-beta (Homo sapiens) (UniProt P55055); assay: ATG_LXRb_TRANS: Attagene TRANS-FACTORIAL HepG2 Assay for human Liver X Receptor beta (LXRb) (AID 2282981; active means hit-call score of the fitted dose curve at least 0.9, where 1 is the maximum); details: HepG2 Attagene TRANS GAL4-LXRb reporter, mRNA
Sequence of Oxysterols receptor LXR-beta (Homo sapiens) (P55055 whole entry, looked up, the tested form may be a part): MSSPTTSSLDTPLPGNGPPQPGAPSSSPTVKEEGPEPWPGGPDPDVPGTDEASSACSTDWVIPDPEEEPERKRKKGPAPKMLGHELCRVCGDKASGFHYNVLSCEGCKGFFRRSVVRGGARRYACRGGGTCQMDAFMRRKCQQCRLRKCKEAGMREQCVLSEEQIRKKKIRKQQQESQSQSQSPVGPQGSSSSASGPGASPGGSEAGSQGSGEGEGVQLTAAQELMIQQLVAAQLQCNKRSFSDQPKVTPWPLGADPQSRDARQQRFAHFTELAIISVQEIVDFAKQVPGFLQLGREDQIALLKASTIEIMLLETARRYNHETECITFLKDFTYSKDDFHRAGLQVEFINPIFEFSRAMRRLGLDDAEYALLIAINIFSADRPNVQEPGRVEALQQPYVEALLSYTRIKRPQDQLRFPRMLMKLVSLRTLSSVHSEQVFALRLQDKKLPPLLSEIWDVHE
Procedure, shortened: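 In this TRANS format, exogenous chimeric NR-Gal4 protein activity, not endogenous factors, drives reporter expression in transfected human HepG2 cells. Exposure lasted 24 h; reporter mRNA was read by fluorescent capillary electrophoresis.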

**Q.** Which outcome [1] does the source give for Nc1ccc(Cl)c([N+](=O)[O-])c1 here?
**A.** Its outcome is “inactive”.

**Q.** And the outcome [2]?
**A.** Its outcome is “inactive”.

**Q.** What about the outcome [3] of the same compound?
**A.** The outcome was “inactive”.

**Q.** And the outcome [4]?
**A.** The outcome was “inactive”.

**Q.** And the outcome [5]?
**A.** Its outcome is “inactive”.

**Q.** And the outcome [6]?
**A.** Its outcome is “inactive”.

**Q.** What about the outcome [7] of the same compound?
**A.** The outcome was “inactive”.

**Q.** And the outcome [8]?
**A.** Its outcome is “inactive”.

**Q.** And the outcome [9]?
**A.** Its outcome is “inactive”.

**Q.** What about the outcome [10] of the same compound?
**A.** Its outcome is “inactive”.

**Q.** What about the outcome [11] of the same compound?
**A.** Its outcome is “inactive”.

**Q.** And the outcome [12]?
**A.** Its outcome is “inactive”.

**Q.** Which outcome [1] does the source give for CN1CCOCC1 here?
**A.** Its outcome is “inactive”.

**Q.** And the outcome [2]?
**A.** Its outcome is “inactive”.

**Q.** What about the outcome [3] of the same compound?
**A.** Its outcome is “inactive”.

**Q.** What about the outcome [4] of the same compound?
**A.** The outcome was “inactive”.

**Q.** What about the outcome [5] of the same compound?
**A.** The outcome was “inactive”.

**Q.** And the outcome [6]?
**A.** Its outcome is “inactive”.

**Q.** What about the outcome [13] of the same compound?
**A.** Its outcome is “inactive”.

**Q.** And the outcome [14]?
**A.** The outcome was “inactive”.

**Q.** And the outcome [15]?
**A.** Its outcome is “inactive”.

**Q.** What about the outcome [11] of the same compound?
**A.** Its outcome is “inactive”.

**Q.** What about the outcome [12] of the same compound?
**A.** The outcome was “inactive”.

**Q.** For CC(=O)O[C@@H]1C[C@@H]2CC[C@@]1(C)C2(C)C, which outcome [1] is on record?
**A.** Its outcome is “inactive”.

**Q.** What about the outcome [2] of the same compound?
**A.** Its outcome is “inactive”.

**Q.** And the outcome [3]?
**A.** Its outcome is “inactive”.

**Q.** And the outcome [4]?
**A.** The outcome was “inactive”.

**Q.** What about the outcome [5] of the same compound?
**A.** Its outcome is “inactive”.

**Q.** What about the outcome [7] of the same compound?
**A.** Its outcome is “inactive”.

**Q.** What about the outcome [16] of the same compound?
**A.** Its outcome is “inactive”.

**Q.** And the outcome [14]?
**A.** Its outcome is “inactive”.

**Q.** What about the outcome [17] of the same compound?
**A.** The outcome was “inactive”.

**Q.** What about the outcome [8] of the same compound?
**A.** The outcome was “inactive”.

**Q.** What about the outcome [11] of the same compound?
**A.** The outcome was “inactive”.

**Q.** What about the outcome [12] of the same compound?
**A.** Its outcome is “inactive”.

**Q.** What does the source list for C=C(C)[C@@H]1CC=C(C)C(=O)C1?
**A.** outcome [1]: inactive; outcome [2]: inactive; outcome [3]: inactive; outcome [4]: inactive; outcome [5]: inactive; outcome [7]: inactive; outcome [14]: inactive; outcome [17]: inactive; outcome [8]: inactive; outcome [10]: inactive; outcome [11]: inactive; outcome [12]: inactive

**Q.** With CC1=C(Br)C(=O)C(Br)=C/C1=C(/c1ccccc1S(=O)(=O)O)c1cc(Br)c(O)c(Br)c1C as the compound, how does the outcome [1] read?
**A.** Its outcome is “inactive”.

**Q.** And the outcome [2]?
**A.** Its outcome is “inactive”.

**Q.** And the AC50 [3]?
**A.** Its AC50 is 40.8 µM (active).

**Q.** What about the outcome [4] of the same compound?
**A.** Its outcome is “inactive”.

**Q.** What about the outcome [5] of the same compound?
**A.** The outcome was “inactive”.

**Q.** What about the outcome [6] of the same compound?
**A.** The outcome was “inactive”.

**Q.** What about the outcome [7] of the same compound?
**A.** Its outcome is “inactive”.

**Q.** And the outcome [16]?
**A.** The outcome was “inactive”.

**Q.** What about the outcome [9] of the same compound?
**A.** Its outcome is “inactive”.

**Q.** What about the outcome [11] of the same compound?
**A.** Its outcome is “inactive”.

**Q.** What about the outcome [12] of the same compound?
**A.** The outcome was “inactive”.
